Whole data set: some 8,300 sequences, median “log2 fold change of degron read counts, EGFP-low vs EGFP+ sorted cells (limma voom), compound-induced degradation” near -1.1, cut for the highest 2% near 3.2. The list comes from a sample in which the highest values are over-represented; it also holds similar and randomly drawn sequences.
Target: T1, CRBN, Q96SW2
T1 chain: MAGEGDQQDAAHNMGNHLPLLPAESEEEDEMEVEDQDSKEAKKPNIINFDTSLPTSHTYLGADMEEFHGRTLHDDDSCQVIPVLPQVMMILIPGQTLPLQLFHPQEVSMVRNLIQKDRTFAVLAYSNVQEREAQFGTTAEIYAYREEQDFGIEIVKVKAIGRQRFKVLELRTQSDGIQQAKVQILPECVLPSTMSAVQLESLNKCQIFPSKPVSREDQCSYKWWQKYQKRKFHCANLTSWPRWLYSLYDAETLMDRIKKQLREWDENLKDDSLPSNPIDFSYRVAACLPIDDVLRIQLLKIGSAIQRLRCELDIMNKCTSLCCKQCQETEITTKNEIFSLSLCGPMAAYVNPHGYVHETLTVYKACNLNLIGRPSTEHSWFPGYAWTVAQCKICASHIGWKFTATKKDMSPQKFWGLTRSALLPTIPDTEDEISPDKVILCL
Experiment: log2 fold change of degron read counts, EGFP-low vs EGFP+ sorted cells (limma voom), compound-induced degradation; higher = more compound-induced degradation of the degron-EGFP fusion; degrons are variants of IKZF1/3 zinc finger 2; compound dose not given here
Conditions: Jurkat, 18 h

[1] = compound: compound 19 (5-tert-butyl-thalidomide)
[2] = compound: compound 22 (5-morpholino-thalidomide)
[3] = compound: compound 33 (diphenyl IMiD analogue)
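Also: pooled lentiviral library of zinc finger degron-EGFP fusions in mCherry-positive Jurkat cells, FACS-sorted after compound exposure, with degron abundance counted by next-generation sequencing.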

FICNQCGHFFTQKGNLLRHIKL [46F_47I_49N_50Q_52G_53H_54F_55F_67L_, Q9UKT9]
log2 fold change of degron read counts [1]: -2.52
log2 fold change of degron read counts [2]: -2.59
log2 fold change of degron read counts [3]: -2.06
log2 fold change of degron read counts (compound: thalidomide): -2.52

FKCEICGHFFTQKGNLLRHIKL [46F_47K_49E_50I_52G_53H_54F_55F_67L_, Q9UKT9]
log2 fold change of degron read counts [1]: -2.55
log2 fold change of degron read counts [2]: -2.68
log2 fold change of degron read counts [3]: -2.97
log2 fold change of degron read counts (compound: thalidomide): -2.85

FQCNVCGACFTQKGNLLRHIKL [46F_47Q_49N_50V_52G_53A_54C_55F_67L_, Q9UKT9]
log2 fold change of degron read counts [1]: -1.23
log2 fold change of degron read counts [2]: 0.797
log2 fold change of degron read counts [3]: 0.868
log2 fold change of degron read counts (compound: thalidomide): 3.21

LQCPICGFKCTQKGNLLRHIKL [46L_47Q_49P_50I_52G_53F_54K_55C_67L_, Q9UKT9]
log2 fold change of degron read counts [1]: 0.793
log2 fold change of degron read counts [2]: 2.43
log2 fold change of degron read counts [3]: 0.554
log2 fold change of degron read counts (compound: thalidomide): 3.4

LSCPICGFKCTQKGNLLRHIKL [46L_47S_49P_50I_52G_53F_54K_55C_67L_, Q9UKT9]
log2 fold change of degron read counts [1]: 2.15
log2 fold change of degron read counts [2]: 1.87
log2 fold change of degron read counts [3]: 0.118
log2 fold change of degron read counts (compound: thalidomide): 1.77

LVCPICGFKCTQKGNLLRHIKL [46L_47V_49P_50I_52G_53F_54K_55C_67L_, Q9UKT9]
log2 fold change of degron read counts [1]: 0.655
log2 fold change of degron read counts [2]: 2.13
log2 fold change of degron read counts [3]: 0.489
log2 fold change of degron read counts (compound: thalidomide): 2.78

LDCPICGFKCTQKGNLLRHIKL [46L_47D_49P_50I_52G_53F_54K_55C_67L_, Q9UKT9]
log2 fold change of degron read counts [1]: 0.605
log2 fold change of degron read counts [2]: 0.0419
log2 fold change of degron read counts [3]: -0.53
log2 fold change of degron read counts (compound: thalidomide): 2.02

LRCPICGFKCTQKGNLLRHIKL [46L_47R_49P_50I_52G_53F_54K_55C_67L_, Q9UKT9]
log2 fold change of degron read counts [1]: -0.023
log2 fold change of degron read counts [2]: -0.151
log2 fold change of degron read counts [3]: 0.993
log2 fold change of degron read counts (compound: thalidomide): 1.4

LECPICGFKCTQKGNLLRHIKL [46L_47E_49P_50I_52G_53F_54K_55C_67L_, Q9UKT9]
log2 fold change of degron read counts [1]: 0.756
log2 fold change of degron read counts [2]: -0.257
log2 fold change of degron read counts [3]: 0.961
log2 fold change of degron read counts (compound: thalidomide): 3.26

LHCPICGFKCTQKGNLLRHIKL [46L_47H_49P_50I_52G_53F_54K_55C_67L_, Q9UKT9]
log2 fold change of degron read counts [1]: 2.19
log2 fold change of degron read counts [2]: 2.18
log2 fold change of degron read counts [3]: 1.15
log2 fold change of degron read counts (compound: thalidomide): 1.4

LFCPICGFKCTQKGNLLRHIKL [46L_47F_49P_50I_52G_53F_54K_55C_67L_, Q9UKT9]
log2 fold change of degron read counts [1]: 2.81
log2 fold change of degron read counts [2]: 2.98
log2 fold change of degron read counts [3]: 1.2
log2 fold change of degron read counts (compound: thalidomide): 1.42

LGCPICGFKCTQKGNLLRHIKL [46L_47G_49P_50I_52G_53F_54K_55C_67L_, Q9UKT9]
log2 fold change of degron read counts [1]: 3.67
log2 fold change of degron read counts [2]: 1.98
log2 fold change of degron read counts [3]: -0.000486
log2 fold change of degron read counts (compound: thalidomide): 1.27

FICPICGHQFTQKGNLLRHIKL [46F_47I_49P_50I_52G_53H_54Q_55F_67L_, Q9UKT9]
log2 fold change of degron read counts [1]: -2.44
log2 fold change of degron read counts [2]: -2.12
log2 fold change of degron read counts [3]: -1.5
log2 fold change of degron read counts (compound: thalidomide): -1.12

FGCDVCGAMFTQKGNLLRHIKL [46F_47G_49D_50V_52G_53A_54M_55F_67L_, Q9UKT9]
log2 fold change of degron read counts [1]: 0.868
log2 fold change of degron read counts [2]: -0.562
log2 fold change of degron read counts [3]: -0.229
log2 fold change of degron read counts (compound: thalidomide): -1.8

FTCPICGREFTQKGNLLRHIKL [46F_47T_49P_50I_52G_53R_54E_55F_67L_, Q9UKT9]
log2 fold change of degron read counts [1]: -1.73
log2 fold change of degron read counts [2]: -0.622
log2 fold change of degron read counts [3]: -0.517
log2 fold change of degron read counts (compound: thalidomide): 0.583

FLCNQCGHMFTQKGNLLRHIKL [46F_47L_49N_50Q_52G_53H_54M_55F_67L_, Q9UKT9]
log2 fold change of degron read counts [1]: -2.55
log2 fold change of degron read counts [2]: -2.97
log2 fold change of degron read counts [3]: -3.4
log2 fold change of degron read counts (compound: thalidomide): -2.9

FKCEQCGAQFTQKGNLLRHIKL [46F_47K_49E_50Q_52G_53A_54Q_55F_67L_, Q9UKT9]
log2 fold change of degron read counts [1]: -2.76
log2 fold change of degron read counts [2]: -3.28
log2 fold change of degron read counts [3]: -3.17
log2 fold change of degron read counts (compound: thalidomide): -2.41

FSCPICGHEFTQKGNLLRHIKL [46F_47S_49P_50I_52G_53H_54E_55F_67L_, Q9UKT9]
log2 fold change of degron read counts [1]: -2.38
log2 fold change of degron read counts [2]: -3.52
log2 fold change of degron read counts [3]: -2.42
log2 fold change of degron read counts (compound: thalidomide): -2.6

Source: the supplement of paper PMC12645437, “Orthogonal IMiD-Degron Pairs Induce Selective Protein Degradation in Cells” (ACS Chemical Biology, 2025)
